From PubChem BioAssay AID1220 (Sanford-Burnham Center for Chemical Genomics, 2008)
Several values for one entry are separate records, joined by “and”; a condition that tells them apart may be missing. Equal values may be shown once. About 1,300 (0.68%) of roughly 190,000 compounds were called active. Rule as the data show it: active = inhibition above about 50%; inactive = the rest. The list comes from a sample in which actives are over-represented; it also holds similar structures and randomly drawn compounds.

Target: Mannose-6-phosphate isomerase (Homo sapiens) (UniProt P34949)
Experiment: MPI inhibition at elevated mannose 6-phosphate – biochemical, fluorescence intensity, high mannose 6-phosphate, primary screen (AID 1220)
Conditions: recombinant PMI enzyme, coupled fluorescence intensity; at 20 µM; hits give high values

Chain of Mannose-6-phosphate isomerase (Homo sapiens) (P34949 whole entry, looked up): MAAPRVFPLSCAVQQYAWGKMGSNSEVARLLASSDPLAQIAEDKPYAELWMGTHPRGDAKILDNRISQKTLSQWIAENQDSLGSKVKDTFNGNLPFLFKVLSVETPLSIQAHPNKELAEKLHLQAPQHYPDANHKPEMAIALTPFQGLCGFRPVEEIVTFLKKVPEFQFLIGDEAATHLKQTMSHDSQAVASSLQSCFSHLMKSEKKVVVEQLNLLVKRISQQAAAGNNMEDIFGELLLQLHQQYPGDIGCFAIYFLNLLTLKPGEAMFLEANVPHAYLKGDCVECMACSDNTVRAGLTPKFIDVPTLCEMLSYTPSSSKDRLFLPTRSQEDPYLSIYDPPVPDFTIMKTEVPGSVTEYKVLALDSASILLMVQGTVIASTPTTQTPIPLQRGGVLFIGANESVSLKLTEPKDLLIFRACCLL

Row | Compound | inhibition
1 | Cc1cnc(CN2CCc3c([nH]c4ccccc34)C2CC(C)C)[nH]1 (stereo unspecified) | 11.2% (inactive)
2 | O=C(Oc1c(CN2CCOCC2)cc(Cl)c2cccnc12)c1cccs1 | 56.4% (active)
3 | COc1cc(OC)c(C2CC(=O)N3CN(c4ccccc4)CSC3=C2C#N)cc1OC (stereo unspecified) | 31.4% (inactive)
4 | CN(C)c1nc(-c2ccccc2)ncc1S(=O)(=O)c1ccccc1 | 14.6% (inactive)
5 | Cc1nc(SCC2(C)CC2(Cl)Cl)n[nH]1 (stereo unspecified) | -3.1% (inactive)
6 | COC(=O)c1ccc(CC(=O)c2ccc(O)cc2O)o1 | -59.1% (inactive)
7 | CCN(CC)S(=O)(=O)c1cccc(C(=O)N/N=C/c2ccccc2OCC(=O)O)c1 | 2.8% (inactive)
8 | CC/C(=N/OC(=O)c1cccc(C)c1)C(=O)c1cccs1 | -0.6% (inactive)
9 | CN(Cc1ccccc1)C(=O)CC(c1ccccc1)c1cc(Cl)ccc1O (stereo unspecified) | 4.5% (inactive)
10 | FC(F)(F)C1=CC(c2ccccc2)=NCCN1 | 0.2% (inactive)
11 | O=C(N/N=C/c1ccc2c(c1)OCO2)c1sc2cccc(Cl)c2c1Cl | 12.6% (inactive)
12 | O=C(NC1CC1)C1=C[C@H](C2CC2)C[C@H](OCCCCO)O1 | 0.3% (inactive)
13 | FC(F)(F)c1cc(-c2cccs2)nc2nc(N3CCOCC3)sc12 | -4.4% (inactive)
14 | O=C(COC(=O)c1c2ccccc2cc2ccccc12)Nc1ncc(C(F)(F)F)cc1Cl | 2.9% (inactive)
15 | CCCc1nc2c(sc3nc4c(cc32)COC(C)(C)C4)c(=O)n1CCN(CC)CC | -0.7% (inactive)
16 | CC(=O)c1ccc(-c2cccs2)s1 | 0.2% (inactive)
17 | COc1cc(C2C(C#N)=C(C)NC3=C2C(=O)CC(C)(C)C3)cc(OC)c1O (stereo unspecified) | 66.5% (active)
18 | COc1ccc(/C=N/NC(=O)c2nn(-c3ccccc3)c(=O)c3c(N)scc23)cc1 | 52.4% (active)
19 | CCOC(=O)CNC(=O)CSc1nnc(-c2ccco2)n1N | 6.3% (inactive)
20 | CCOC(=O)C1=C(CSc2nc(C)cc(C)c2C#N)OC(N)=C(C#N)C1c1ccccc1 (stereo unspecified) | 47% (inactive)
21 | CN(C)Cc1c(O)ccc2c3c(c(=O)oc12)CCCCC3 | -2.7% (inactive)
22 | Cn1c(CNc2nc3ccccc3n2C)nc2ccccc21 | 3.4% (inactive)

Row | Compound | inhibition
23 | CS(=O)(=O)N1CCN(c2ccc([N+](=O)[O-])c(SCc3ccco3)c2)CC1 | 43.6% (inactive)
24 | COc1cccc(OC)c1C(=O)NC(=S)Nc1ccc2oc(=O)ccc2c1 | 10.5% (inactive)
25 | COC(=O)c1cc(OC)c(OC)cc1NC(=S)Nc1cccc(C(C)=O)c1 | -8% (inactive)
26 | CC1CCN(CC(=O)Nc2sc3c(c2C#N)CCC3)CC1 | -6.5% (inactive)
27 | O=C(NC(c1ccc(Cl)cc1)c1cc(Cl)c2cccnc2c1O)c1cccnc1 (stereo unspecified) | 2.3% (inactive)
28 | CC(=O)N1C(C)(C)CC(=NOS(=O)(=O)c2ccccc2)CC1(C)C | -21.1% (inactive)
29 | O=C(/C=C/c1ccccc1Cl)Nc1ccncc1 | -5.1% (inactive)
30 | CCN1CCN(CC(=O)NC2CCCC2)C(=O)C1=O | 5.9% (inactive)
31 | COCCNC(=O)c1c(N)n(-c2ccccc2)c2nc3ccccc3nc12 | 55.1% (active)
32 | COc1cc(SC)ccc1C(=O)N1CCN(c2ccc(O)cc2)CC1 | 55.8% (active)
33 | C=CCOc1cccc(/C=C2\C(=O)N(Cc3ccc(C)cc3)C(C)=C2C(=O)OC)c1 | 10.8% (inactive)
34 | COc1ccc(-n2c(N)c(C(=O)NCC3CCCO3)c3nc4ccccc4nc32)c(OC)c1 (stereo unspecified) | 45% (inactive)
35 | COc1ccc(S(=O)(=O)NCCOc2ccccc2)cc1-n1cnnn1 | 7.4% (inactive)
36 | N#CC1=C(N)C(C#N)(C#N)C(c2cccnc2)C2CC(c3ccccc3)CC=C12 (stereo unspecified) | 47.2% (inactive)
37 | Cc1c(Cc2ccccc2)c(=O)oc2c(CN(C)C)c(O)c(Cl)cc12 | 7.5% (inactive)
38 | NC(=O)NC(=O)CC1S/C(=N/N=C2/NC(=O)CS2)NC1=O (stereo unspecified) | 24.9% (inactive)
39 | Oc1c(C(c2ccccn2)N2CCC(Cc3ccccc3)CC2)cc(Cl)c2cccnc12 (stereo unspecified) | 58.9% (active)
40 | Cc1nc2ccc(NC(=O)NCCO)cc2s1 | 3.3% (inactive)
41 | CCCC(=O)NC(c1ccc(N(C)C)cc1)c1c(O)ccc2ccccc12 (stereo unspecified) | 54.8% (active)
42 | Cc1ccc(C)c(S(=O)(=O)Nc2ccccc2C(=O)Nc2cc(C)on2)c1 | 8.8% (inactive)
43 | Cc1ccc2nc(N3CCOCC3)c(C=O)c(=O)n2c1 | 2.9% (inactive)
44 | O=C(Nc1ccc(NC(=O)C2CCCN2C(=O)OCc2ccccc2)cc1)c1ccco1 (stereo unspecified) | -8.3% (inactive)

Row | Compound | inhibition
45 | CCOc1ccc(N2CSC3=C(C#N)C(c4ccco4)CC(=O)N3C2)cc1 (stereo unspecified) | -62.8% (inactive)
46 | C=C1c2ccccc2NC(=S)N1Cc1ccc2c(c1)OCO2 | -15.3% (inactive)
47 | CC1=CC(C)(C)Nc2cc(C)c(C)cc21 | 56.3% (active)
48 | Cc1ccc(O)c(CNc2ccccn2)c1 | -7.2% (inactive)
49 | O=C(NC1CCCCC1)c1cc(Cl)nc2ccccc12 | 1.4% (inactive)
50 | COc1ccc2nc3ccccc3nc2c1NC(=O)c1ccccc1Cl | 51.5% (active)
51 | O=[N+]([O-])c1cc(CN2CCCC2)c2cccnc2c1O | 44.4% (inactive)
52 | Cc1ccc(-n2cccc2/C=C2\C(=N)N3N=C(c4ccco4)SC3=NC2=O)cc1 | -16.6% (inactive)
53 | COC(=O)c1ccc(C)c(N(CCO)CCO)c1 | 0.5% (inactive)
54 | CCOC(=O)Cn1c(=O)oc2cc(S(=O)(=O)Nc3ccc(N(CC)CC)cc3C)ccc21 | 51.2% (active)
55 | COc1ccc(C2C3=C(Nc4ncnn42)c2ccccc2CC3)cc1OC (stereo unspecified) | 38.6% (inactive)
56 | N#Cc1c(Nc2ccccc2)sc(C(=O)c2ccc(F)cc2)c1N | 1.5% (inactive)
57 | Cc1c(OCC(F)(F)F)ccnc1CS(=O)c1nc2ccccc2[nH]1 (stereo unspecified) | 4.7% (inactive) and 13.1% (inactive)
58 | Cc1c(C(=O)Nc2cccc3cccnc23)oc2ccccc12 | -0.2% (inactive)
59 | C#CCOCCOCCOCCNc1nc(N2CCN(C(=O)Cn3cc(CCCN=C(N)N)nn3)CC2)nc(N2CCN(C(=O)[C@H]([C@@H](C)CC)n3cc(CCCN=C(N)N)nn3)CC2)n1 | -53.5% (inactive)
60 | CNC(=O)c1ccc(-c2sc3nc(N4CCOCC4)c4c(c3c2N)CC(C)(C)OC4)o1 | 48.4% (inactive)
61 | Oc1ccc(/C=N\Nc2cc(N3CCOCC3)nc(N3CCOCC3)n2)c(O)c1 | 61.1% (active)
62 | COC(=O)C1=C2SC(C)C(=O)N2C(N)=C(C#N)C1c1cc(OC)c(OC)c(OC)c1 (stereo unspecified) | 24.2% (inactive)
63 | COc1cc(NC(=O)C2CCCCC2)c2ncccc2c1 | 4.2% (inactive)
64 | CCN(CC)c1cc(C)c2cc(NC(=O)c3ccc(Br)o3)ccc2n1 | 70.4% (active)
65 | O=C(NCc1ccco1)/C(=C/C=C/c1ccccc1)NC(=O)c1ccco1 | 6% (inactive)
66 | CC(=O)Nc1ccc2ccccc2c1 | 6.5% (inactive)
